Records with an inconclusive call do not appear. Activity calls are given as the source filed them.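 How the source made its calls, unless noted: active means inhibition above 54%, about 3 SD of non-fluorescent compounds; inactive means the rest.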
What was measured:
[1] = rapamycin-like changes in RPL19A-GFP expression – cell-based, S. cerevisiae, multiplex flow cytometry, primary screen (AID 1862; in the data active means percent of DMSO control GFP below about 86%;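 further: lower values mimic rapamycin by blocking the RPL19A rise seen in DMSO cells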); details: S. cerevisiae RPL19A-GFP strain, flow cytometry fluorescence, 3 h; at 10 µM; stronger effect = lower value
[2] = TOR pathway GLN3 branch reporter MEP2-GFP changes – S. cerevisiae, multiplex flow cytometry, primary screen (AID 1867;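 active means GFP response, as percent of the DMSO control, above the screen-wide mean plus 3 SD, about 139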;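 further: median GFP channel fluorescence of barcode-gated MEP2-GFP cells measured by flow cytometry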); details: S. cerevisiae MEP2-GFP strain, 3 h, at 10 µM, stronger effect = higher value, 100% means same as DMSO wells
[3] = TOR pathway RTG branch CIT2 reporter changes – S. cerevisiae, GFP fusion, multiplex flow cytometry, primary screen (AID 1870;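 active means percent response above a set limit, the screen-wide mean plus 3 SD, cut at about 130% in these data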;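 further: barcoded CIT2-GFP strain pooled with four other GFP strains with rapamycin as positive control; median GFP fluorescence per well over plate mean of DMSO wells so 100% = DMSO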); details: S. cerevisiae CIT2-GFP expression, 3 h, at 10 µM, stronger effect = higher value
[4] = TOR pathway LAP4-GFP level changes – S. cerevisiae, multiplex flow cytometry, primary screen (AID 1873;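 active means GFP signal, as percent of the solvent control, above the screen mean plus 3 SD, about 149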); details: S. cerevisiae LAP4-GFP expression, 3 h, at 10 µM, stronger effect = higher value
[5] = yeast AGP1-GFP level changes, GLN3 branch – cell-based, multiplex flow cytometry, S. cerevisiae, primary screen (AID 1887;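 active means GFP signal above the screen-wide mean plus 3 SD, that is over about 124.5% of the solvent control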;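 further: AGP1-GFP fusion strain of S. cerevisiae within a five-strain barcoded multiplex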); details: 3 h, at 10 µM, stronger effect = higher value
[6] = reduced mouse 2C T cell binding to pMHC/ICAM-1 vesicles – MLPCN validation set, flow cytometry, LFA-1/ICAM-1 modulator project, pilot screen (AID 2523;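 active means response below a set limit, under 55% cells CD8-positive and vesicle-bound, and CD8 cells' 90th-percentile brightness under 279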;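 on vesicle binding response: mean PE anti-B7-1 fluorescence of CD8+ cells relative to row control; 100% = QL9-loaded vesicles with DMSO vehicle in the same plate row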); details: 2C mouse CD8+ T cells, at 7 µM, stronger effect = lower value; double positive events: measured here: CD8+/vesicle+ event percentage
[7] = biological target: Integrin beta-1 (Homo sapiens) + Integrin alpha-4 (Homo sapiens) (UniProt P13612+P05556); assay: alpha4beta1 integrin LIBS antibody binding reduction – U937 cells, HUTS-21 mAb, flow cytometry, validation set, VLA-4 allosteric modulator project, pilot screen (AID 2674;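 active means inhibition above 50%, about 3 SD of the validation set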;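 further: antibody binding induced by the VLA-4 ligand LDV present at three times its Kd; 0% = LDV ligand with antibody and no compound and 100% = antibody without LDV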); details: HUTS-21 LIBS mAb binding, at 6.7 µM, stronger effect = higher value, binding induced by LDV ligand
Chain of Integrin beta-1 (Homo sapiens) + Integrin alpha-4 (Homo sapiens) (P05556 whole entry, looked up): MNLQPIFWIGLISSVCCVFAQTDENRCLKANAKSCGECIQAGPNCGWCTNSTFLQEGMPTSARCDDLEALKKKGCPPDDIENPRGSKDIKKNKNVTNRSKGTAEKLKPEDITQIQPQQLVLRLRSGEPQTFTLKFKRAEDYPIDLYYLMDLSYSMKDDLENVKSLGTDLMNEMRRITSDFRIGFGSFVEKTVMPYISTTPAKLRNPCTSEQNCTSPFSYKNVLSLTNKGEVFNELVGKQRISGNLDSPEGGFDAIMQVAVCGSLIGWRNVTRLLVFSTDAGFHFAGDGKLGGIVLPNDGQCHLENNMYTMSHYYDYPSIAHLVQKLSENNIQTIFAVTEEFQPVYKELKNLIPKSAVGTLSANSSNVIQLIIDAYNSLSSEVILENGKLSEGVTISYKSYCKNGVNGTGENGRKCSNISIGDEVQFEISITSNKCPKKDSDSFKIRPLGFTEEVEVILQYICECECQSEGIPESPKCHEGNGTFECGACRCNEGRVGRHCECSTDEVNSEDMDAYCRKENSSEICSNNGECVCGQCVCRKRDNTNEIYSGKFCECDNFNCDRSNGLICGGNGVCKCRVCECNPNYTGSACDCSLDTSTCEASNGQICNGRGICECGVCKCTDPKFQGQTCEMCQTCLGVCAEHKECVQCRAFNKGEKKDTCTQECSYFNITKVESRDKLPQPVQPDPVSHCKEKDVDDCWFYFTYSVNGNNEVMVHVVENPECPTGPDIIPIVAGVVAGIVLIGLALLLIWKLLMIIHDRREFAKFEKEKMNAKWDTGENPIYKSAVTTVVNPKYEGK
Chain of Integrin beta-1 (Homo sapiens) + Integrin alpha-4 (Homo sapiens) (P13612 whole entry, looked up): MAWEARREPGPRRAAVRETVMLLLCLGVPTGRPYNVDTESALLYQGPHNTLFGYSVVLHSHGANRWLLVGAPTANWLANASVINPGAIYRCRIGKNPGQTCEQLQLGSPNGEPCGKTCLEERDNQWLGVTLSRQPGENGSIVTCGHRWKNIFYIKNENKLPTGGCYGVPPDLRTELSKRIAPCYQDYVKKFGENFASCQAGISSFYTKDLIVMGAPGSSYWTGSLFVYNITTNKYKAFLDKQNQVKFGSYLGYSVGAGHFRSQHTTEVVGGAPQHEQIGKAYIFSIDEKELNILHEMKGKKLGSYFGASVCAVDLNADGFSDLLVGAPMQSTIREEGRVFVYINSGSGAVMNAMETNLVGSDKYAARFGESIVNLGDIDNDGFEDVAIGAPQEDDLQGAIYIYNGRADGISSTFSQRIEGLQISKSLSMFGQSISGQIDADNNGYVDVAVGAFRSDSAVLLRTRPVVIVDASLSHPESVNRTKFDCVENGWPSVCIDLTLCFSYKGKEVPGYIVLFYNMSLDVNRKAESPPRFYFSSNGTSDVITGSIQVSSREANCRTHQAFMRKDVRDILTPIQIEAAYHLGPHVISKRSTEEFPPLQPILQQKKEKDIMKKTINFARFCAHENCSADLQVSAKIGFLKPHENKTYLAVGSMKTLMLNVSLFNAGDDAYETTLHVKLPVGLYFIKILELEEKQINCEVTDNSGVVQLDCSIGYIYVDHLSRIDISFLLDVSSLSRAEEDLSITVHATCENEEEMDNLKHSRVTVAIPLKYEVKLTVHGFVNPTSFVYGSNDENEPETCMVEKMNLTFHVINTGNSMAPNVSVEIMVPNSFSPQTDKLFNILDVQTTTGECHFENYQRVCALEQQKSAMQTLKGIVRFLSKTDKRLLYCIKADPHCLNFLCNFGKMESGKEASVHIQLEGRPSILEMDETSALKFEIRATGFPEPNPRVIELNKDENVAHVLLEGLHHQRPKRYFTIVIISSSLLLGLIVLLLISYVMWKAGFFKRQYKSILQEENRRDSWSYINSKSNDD

[8] = calorie-restriction mimetic ROS inhibitors, yeast – validation compound set, pilot screen (AID 2706;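 active means superoxide response below 65% of plate, a cut near 3 SD across the whole screen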;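 further: yeast exposed to compound for one week at 30 degrees C before staining; 100% = mean of all compound wells on the same plate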); details: S. cerevisiae aging, superoxide DHE fluorescence; at 10 µM; stronger effect = lower value
[9] = biological target: Beta-adrenergic receptor kinase 1 (Homo sapiens) (UniProt P25098); assay: GRK2 binders displacing RNA aptamer, biochemical, validation, human GRK2, bead flow cytometry (AID 488806;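 active means aptamer binding inhibition above 30%, about 3 SD of noise from non-fluorescent compounds; inactive means inhibition at or below 30%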); details: bead-bound GRK2, FAM-aptamer displacement, at 10 µM, stronger effect = higher value
Chain of Beta-adrenergic receptor kinase 1 (Homo sapiens) (P25098 whole entry, looked up): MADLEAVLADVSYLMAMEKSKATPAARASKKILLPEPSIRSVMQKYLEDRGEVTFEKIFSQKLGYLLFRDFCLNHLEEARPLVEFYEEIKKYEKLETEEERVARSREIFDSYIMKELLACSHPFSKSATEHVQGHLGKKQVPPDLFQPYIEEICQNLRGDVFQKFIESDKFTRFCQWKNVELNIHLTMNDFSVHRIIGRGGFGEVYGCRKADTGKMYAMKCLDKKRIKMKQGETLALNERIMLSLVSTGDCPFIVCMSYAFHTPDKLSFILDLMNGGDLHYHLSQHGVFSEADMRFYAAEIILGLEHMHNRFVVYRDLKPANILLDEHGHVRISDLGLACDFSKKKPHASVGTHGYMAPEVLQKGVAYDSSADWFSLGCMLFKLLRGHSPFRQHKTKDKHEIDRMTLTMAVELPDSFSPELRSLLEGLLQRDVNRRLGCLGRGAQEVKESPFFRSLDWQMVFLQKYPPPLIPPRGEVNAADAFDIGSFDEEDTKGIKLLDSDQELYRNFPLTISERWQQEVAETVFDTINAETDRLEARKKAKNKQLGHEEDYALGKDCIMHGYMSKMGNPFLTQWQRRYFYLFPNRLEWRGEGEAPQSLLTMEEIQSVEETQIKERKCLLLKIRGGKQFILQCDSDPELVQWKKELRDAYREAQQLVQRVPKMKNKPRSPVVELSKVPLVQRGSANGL

[10] = biological target: Beta-2 adrenergic receptor (Homo sapiens) (UniProt P07550); assay: agonist-induced loss of surface beta2AR – cell-based, FAP fluorogen, flow cytometry, validation set, pilot screen (AID 504459;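 active means percent response above 42, roughly 3 SD of non-fluorescent test compounds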;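 further: agonist-driven loss of surface beta2AR via internalization measured by FAP dye flow cytometry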); details: Am2.2-beta2AR cells, at 10 µM, stronger effect = higher value
Chain of Beta-2 adrenergic receptor (Homo sapiens) (P07550 whole entry, looked up, the tested form may be a part): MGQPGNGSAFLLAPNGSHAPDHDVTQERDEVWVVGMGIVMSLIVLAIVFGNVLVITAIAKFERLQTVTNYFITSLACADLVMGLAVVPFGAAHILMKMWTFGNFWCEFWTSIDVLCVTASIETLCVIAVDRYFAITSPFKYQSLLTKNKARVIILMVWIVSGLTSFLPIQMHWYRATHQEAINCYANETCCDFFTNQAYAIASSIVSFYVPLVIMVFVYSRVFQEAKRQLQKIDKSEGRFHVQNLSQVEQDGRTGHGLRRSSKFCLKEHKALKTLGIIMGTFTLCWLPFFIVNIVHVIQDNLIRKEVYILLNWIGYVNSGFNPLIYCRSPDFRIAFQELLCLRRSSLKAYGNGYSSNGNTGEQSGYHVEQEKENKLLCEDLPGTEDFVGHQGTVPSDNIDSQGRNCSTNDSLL

[11] = biological target: AP-2 complex subunit beta (Homo sapiens) (UniProt P63010); assay: beta-arrestin/AP2 interaction blockers – biochemical, validation set, GST-AP2 beads, flow cytometry, pilot screen (AID 504541); details: FITC arrestin peptide, at 10 µM, stronger effect = higher value, AP2 beta2 appendage fragment, R879A mutant;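 further: AP2 carries R879A mutation and is captured from E. coli lysate; bead-bound FITC arrestin peptide fluorescence measuring arrestin peptide binding to AP2; 0% = DMSO wells and 100% = excess unlabeled arrestin peptide control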
Chain of AP-2 complex subunit beta (Homo sapiens) (P63010 whole entry, looked up, the tested form may be a part, one chain of several): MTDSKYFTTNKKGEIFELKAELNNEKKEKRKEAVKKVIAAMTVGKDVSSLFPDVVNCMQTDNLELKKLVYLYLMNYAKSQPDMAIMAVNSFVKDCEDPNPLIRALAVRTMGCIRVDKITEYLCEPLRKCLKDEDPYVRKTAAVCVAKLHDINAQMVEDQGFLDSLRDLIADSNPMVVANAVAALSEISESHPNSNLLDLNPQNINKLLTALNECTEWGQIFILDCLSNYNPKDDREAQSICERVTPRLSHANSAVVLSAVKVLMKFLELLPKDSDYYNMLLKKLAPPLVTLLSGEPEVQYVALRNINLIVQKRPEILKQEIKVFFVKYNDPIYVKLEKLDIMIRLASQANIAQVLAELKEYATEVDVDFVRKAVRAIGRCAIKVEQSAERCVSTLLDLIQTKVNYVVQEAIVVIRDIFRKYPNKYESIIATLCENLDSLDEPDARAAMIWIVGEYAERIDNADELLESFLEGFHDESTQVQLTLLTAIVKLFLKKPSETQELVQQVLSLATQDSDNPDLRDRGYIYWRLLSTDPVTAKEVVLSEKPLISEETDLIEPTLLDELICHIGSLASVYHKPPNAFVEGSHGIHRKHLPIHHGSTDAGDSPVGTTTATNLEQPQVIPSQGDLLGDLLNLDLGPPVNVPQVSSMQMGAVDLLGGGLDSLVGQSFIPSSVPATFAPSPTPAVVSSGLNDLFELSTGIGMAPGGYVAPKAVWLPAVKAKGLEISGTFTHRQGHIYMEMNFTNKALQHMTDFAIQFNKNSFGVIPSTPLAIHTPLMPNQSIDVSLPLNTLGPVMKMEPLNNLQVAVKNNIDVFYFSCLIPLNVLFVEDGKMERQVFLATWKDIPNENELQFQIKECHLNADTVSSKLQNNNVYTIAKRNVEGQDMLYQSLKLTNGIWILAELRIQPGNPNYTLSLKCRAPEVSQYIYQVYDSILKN

[12] = cytosolic pH regulators acting via V-ATPase – S. cerevisiae, pHLuorin, HTS validation (AID 504600; in the data active means response above about 15%;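 further: plate controls were DMSO for no effect and reference compound for full effect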); details: V-ATPase proton transport, at 10 µM, stronger effect = higher value
[13] = tested on: anti-desmoglein-3 scFv antibody binding to human DSG3; assay: blockers of pathogenic pemphigus antibody–desmoglein-3 binding – biochemical, validation compound set, bead-based, flow cytometry, pilot screen (AID 588368;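 active means binding below the plate cutoff, the plate median minus 3 SD, with a reading above zero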;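 further: signal is the median channel fluorescence of bead-bound GFP antibody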); details: Protein G beads, DSG3-Fc, scFv-GFP binding, at 10 µM, stronger effect = lower value
[14] = Nile Red efflux blockade in pump-expressing yeast – validation compound set, multiplex, phenotypic, pilot screen (AID 588506;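 active means efflux inhibition above 0.42, the validation set average plus 4 SD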;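 further: Nile Red retained in cells so higher fluorescence means more efflux inhibition; 0 = negative control wells and 1 = enniatin B 25 µM full block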); details: S. cerevisiae pump-expressing triplex, Nile Red efflux flow cytometry; at 10 µM; stronger effect = higher value; the pumps come from Candida albicans
[15] = biological target: ATP-binding cassette sub-family B member 6 (Homo sapiens) (UniProt Q9NP58); assay: blockers of ABCB6-driven porphyrin uptake – K562-ABCB6 cells, flow cytometry, validation set, pilot screen (AID 588550;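 active means inhibition above the screen-wide mean plus 3 SD, about 51%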;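 further: 0% = DMSO wells and 100% = benzethonium chloride 70 µM positive control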); details: K562-ABCB6 porphyrin accumulation, 1 h, at 10 µM, stronger effect = higher value
Chain of ATP-binding cassette sub-family B member 6 (Homo sapiens) (Q9NP58 whole entry, looked up): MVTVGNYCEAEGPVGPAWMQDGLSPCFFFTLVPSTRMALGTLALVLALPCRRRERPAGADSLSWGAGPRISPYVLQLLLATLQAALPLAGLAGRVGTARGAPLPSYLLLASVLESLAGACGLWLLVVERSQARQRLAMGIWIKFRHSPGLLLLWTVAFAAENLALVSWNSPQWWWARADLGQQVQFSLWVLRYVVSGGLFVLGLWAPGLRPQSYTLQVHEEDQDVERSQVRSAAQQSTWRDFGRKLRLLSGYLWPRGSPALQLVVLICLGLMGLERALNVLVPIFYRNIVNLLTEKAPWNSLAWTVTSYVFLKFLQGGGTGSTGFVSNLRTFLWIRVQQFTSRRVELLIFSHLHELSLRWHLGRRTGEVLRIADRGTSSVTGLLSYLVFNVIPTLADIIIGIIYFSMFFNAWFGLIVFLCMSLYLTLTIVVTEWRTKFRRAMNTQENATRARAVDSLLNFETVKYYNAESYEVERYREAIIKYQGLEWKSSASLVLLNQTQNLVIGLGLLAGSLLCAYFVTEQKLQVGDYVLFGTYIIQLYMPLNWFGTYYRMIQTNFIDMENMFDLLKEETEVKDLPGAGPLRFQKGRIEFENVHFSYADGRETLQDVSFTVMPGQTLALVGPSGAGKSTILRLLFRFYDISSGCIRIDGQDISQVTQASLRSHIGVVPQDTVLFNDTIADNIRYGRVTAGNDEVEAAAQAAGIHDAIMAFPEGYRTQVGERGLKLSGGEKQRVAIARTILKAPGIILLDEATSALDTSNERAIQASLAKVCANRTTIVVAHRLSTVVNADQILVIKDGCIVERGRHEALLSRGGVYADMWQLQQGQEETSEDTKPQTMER

[16] = AML differentiation inducers, ER-HoxA9 marrow cells – cell-based, GFP/MAC1 double positive, flow cytometry, validation set, primary screen (AID 588685;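 active means differentiation response of at least 50%, scaled between solvent and reference control, from cells with both markers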;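 further: compound exposure lasts four days before antibody staining and flow analysis; 0% = DMSO wells and 100% = 5 µM fulvestrant positive control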); details: stronger effect = higher value, normalized: vehicle 0, fulvestrant 100

Compound	percent of DMSO control GFP [1]	GFP response vs DMSO [2]	percent response of DMSO control [3]	GFP response vs DMSO [4]	GFP response, % of DMSO [5]	double positive events [6] [%]	vesicle binding response [6]	inhibition [7]	superoxide response (% of plate) [8]	aptamer binding inhibition [9]	response [10]	inhibition [11]	response [12]	binding (% of control) [13]	efflux inhibition (fraction of control) [14]	inhibition [15]	differentiation response [16]
COc1cc2oc(-c3ccc(O)cc3)cc(=O)c2c(OC)c1O	100% (inactive)	101% (inactive)	104% (inactive)	88.2% (inactive)	98% (inactive)	56.3	118% (inactive)	-11.8% (inactive)	107% (inactive)	3% (inactive)	-2.51% (inactive)	-0.6% (inactive)	-4.25% (inactive)	100% (inactive)	-0.16 (inactive)	0% (inactive)	8.59% (inactive)
CN(C)C(=O)Oc1ccc[n+](C)c1	102% (inactive)	106% (inactive)	94.2% (inactive)	94.7% (inactive)	95.9% (inactive)	62.3	1200% (inactive)	0.58% (inactive)	104% (inactive)	4% (inactive)	0.34% (inactive)	16.8% (inactive)	-1.45% (inactive)	103% (inactive)	-0.1 (inactive)	13% (inactive)	-1.71% (inactive)
COc1ccc(/C=C(/C#N)c2cccnc2)cc1OC	101% (inactive)	104% (inactive)	94.9% (inactive)	99.4% (inactive)	99.1% (inactive)	54.1	6.8% (active)	-13.2% (inactive)	98.6% (inactive)	3% (inactive)	-1.52% (inactive)	23.7% (inactive)	0.34% (inactive)	105% (inactive)	0.42 (inactive)	2% (inactive)	17.1% (inactive)
CSCCC(NC(C)=O)C(=O)Oc1ccc2c3c(c(=O)oc2c1)CCCC3 (stereo not drawn)	102% (inactive)	101% (inactive)	105% (inactive)	99.9% (inactive)	100% (inactive)	61.1	56% (inactive)	3.7% (inactive)	102% (inactive)	4% (inactive)	-6.44% (inactive)	17.4% (inactive)	-2.62% (inactive)	93.2% (inactive)	-0.01 (inactive)	11% (inactive)	0.24% (inactive)
CCc1c(C(C)=O)oc2ccc3c(C)cc(=O)oc3c12	94.6% (inactive)	125% (inactive)	115% (inactive)	91.9% (inactive)	101% (inactive)	61.9	146% (inactive)	-13.9% (inactive)	92.5% (inactive)	1% (inactive)	1.28% (inactive)	-11.6% (inactive)	0.32% (inactive)	99% (inactive)	-0.17 (inactive)	11% (inactive)	9.01% (inactive)
Cc1ccc(CN2CCN(CCCc3ccccc3)CC2CCO)cc1 (stereo not drawn)	103% (inactive)	104% (inactive)	106% (inactive)	97.3% (inactive)	104% (inactive)	62.7	219% (inactive)	7.85% (inactive)	106% (inactive)	1% (inactive)	9.66% (inactive)	30.3% (inactive)	-5.49% (inactive)	102% (inactive)	-0.01 (inactive)	-8% (inactive)	10% (inactive)
O=C(Cc1ccccc1)NCC(=O)OCC(=O)c1ccccc1Cl	98.3% (inactive)	112% (inactive)	107% (inactive)	74.3% (inactive)	93.3% (inactive)	76.4	296% (inactive)	-2.27% (inactive)	92.9% (inactive)	4% (inactive)	-1.13% (inactive)	-4.1% (inactive)	3.49% (inactive)	106% (inactive)	-0.42 (inactive)	17% (inactive)	-0.82% (inactive)
CC(=O)CC(c1ccc([N+](=O)[O-])cc1)c1c(O)c2ccccc2oc1=O (stereo not drawn)	107% (inactive)	105% (inactive)	105% (inactive)	118% (inactive)	114% (inactive)	60.4	115% (inactive)	-5.11% (inactive)	105% (inactive)	-1% (inactive)	-6.11% (inactive)	1.39% (inactive)	1.39% (inactive)	99% (inactive)	0.4 (inactive)	2% (inactive)	-11.9% (inactive)
N#C/C(=C/c1ccccc1)C(=O)NCc1ccccc1	97.4% (inactive)	108% (inactive)	101% (inactive)	106% (inactive)	102% (inactive)	58	197% (inactive)	7.76% (inactive)	95.8% (inactive)	0% (inactive)	-0.74% (inactive)	8.66% (inactive)	-0.63% (inactive)	101% (inactive)	-0.06 (inactive)	3% (inactive)	-18.4% (inactive)
